PubChem BioAssay (EPA / NIEHS)
Calls of active or inactive are those of the source. The calls were made as follows: active = hit-call score of the fitted dose curve at least 0.9, where 1 is the maximum; inactive = score below 0.9.

Target: Paired box protein Pax-6 (Homo sapiens) (UniProt P26367)
Test: ATG_Pax6_CIS: Attagene CIS-FACTORIAL HepG2 Assay for human Paired Box 6 (PAX6) (AID 2282956)
Settings: HepG2 CIS-FACTORIAL PAX6 reporter transcription, RNA readout; actives raise or lower the signal
Summary of the method: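 HepG2 cells transiently transfected with cis-promoter-driven multiplexed reporter units sensing endogenous transcription factor activity; 24 h chemical exposure. Reporter mRNA quantified by RT-PCR, 6-FAM labelling, HpaI digestion and capillary electrophoresis; bidirectional fit versus DMSO baseline.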

Paired box protein Pax-6 (Homo sapiens), sequence (P26367 whole entry, looked up): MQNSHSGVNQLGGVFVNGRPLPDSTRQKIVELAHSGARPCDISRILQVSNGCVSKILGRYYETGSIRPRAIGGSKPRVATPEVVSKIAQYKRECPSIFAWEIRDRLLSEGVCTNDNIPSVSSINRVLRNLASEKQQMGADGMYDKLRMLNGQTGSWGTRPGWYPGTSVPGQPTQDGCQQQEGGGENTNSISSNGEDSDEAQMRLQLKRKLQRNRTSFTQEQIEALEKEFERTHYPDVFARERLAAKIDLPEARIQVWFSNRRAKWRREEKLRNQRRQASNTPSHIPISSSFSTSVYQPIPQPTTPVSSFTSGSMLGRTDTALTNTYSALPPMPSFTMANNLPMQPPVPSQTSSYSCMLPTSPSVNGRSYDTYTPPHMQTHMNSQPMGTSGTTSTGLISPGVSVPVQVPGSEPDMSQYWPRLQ

Question: `CCOP(=O)(SC(C)CC)N1CCSC1=O` (stereo unspecified) was tested. Which outcome did it give?
Answer: inactive

Question: With `CCCCOC(=O)[C@@H](C)Oc1ccc(Oc2ccc(C#N)cc2F)cc1` as the compound, how does the outcome read?
Answer: inactive

Question: How did the outcome turn out when `CC(=NC#N)N(C)Cc1ccc(Cl)nc1` was run?
Answer: inactive

Question: For `CCc1cccc(C)c1N(C(=O)CCl)C(C)COC` (stereo unspecified), which outcome is on record?
Answer: inactive

Question: How did the outcome turn out when `COc1cc(OC)nc(Sc2cccc(Cl)c2C(=O)O)n1` was run?
Answer: inactive

Question: `CON=C(C(=O)OC)c1ccccc1CON=C(C)c1cccc(C(F)(F)F)c1` was tested. Which outcome did it give?
Answer: inactive

Question: How did the outcome turn out when `CC1=NNC(=O)N(/N=C/c2cccnc2)C1` was run?
Answer: inactive

Question: How did the outcome turn out when `S=C1NCCN1` was run?
Answer: inactive

Question: How did the AC50 turn out when `CC(C)=CC1C(C(=O)OCN2C(=O)C3=C(CCCC3)C2=O)C1(C)C` (stereo unspecified) was run?
Answer: 74 µM (active)

Question: `CC(C1CC1)C(O)(Cn1cncn1)c1ccc(Cl)cc1` (stereo unspecified) was tested. Which outcome did it give?
Answer: inactive

Question: Which outcome does the source give for `C#CC(C)(C)NC(=O)c1cc(Cl)cc(Cl)c1` here?
Answer: inactive

Question: Which outcome does the source give for `CCC(=O)Nc1ccc(Cl)c(Cl)c1` here?
Answer: inactive

Question: With `O=C(O)c1cc(Oc2ccc(C(F)(F)F)cc2Cl)ccc1[N+](=O)[O-]` as the compound, how does the outcome read?
Answer: inactive

Question: For `CCOP(=S)(OCC)SCCSCC`, which outcome is on record?
Answer: inactive

Question: How did the outcome turn out when `CCc1cnc(C2=NC(C)(C(C)C)C(=O)N2)c(C(=O)O)c1` (stereo unspecified) was run?
Answer: inactive

Question: For `CCOP(=S)(Oc1cnc(C(C)(C)C)nc1)OC(C)C` (stereo unspecified), which outcome is on record?
Answer: inactive

Question: For `CCOP(=S)(OCC)OC(Cl)C(Cl)(Cl)Cl` (stereo unspecified), which outcome is on record?
Answer: inactive

Question: How did the outcome turn out when `CN(C)C(=O)Nc1cccc(C(F)(F)F)c1` was run?
Answer: inactive

Question: Which outcome does the source give for `CNC(=O)ON=C(C)SC` here?
Answer: inactive

Question: How did the outcome turn out when `CCCOc1nn(C(=O)NS(=O)(=O)c2ccccc2C(=O)OC)c(=O)n1C` was run?
Answer: inactive

Question: `CCOC(=O)COc1cc(-c2nn(C)c(OC(F)F)c2Cl)c(F)cc1Cl` was tested. Which outcome did it give?
Answer: inactive

Question: How did the outcome turn out when `CCOP(=S)(OCC)Oc1ccc([N+](=O)[O-])cc1` was run?
Answer: inactive

Question: For `CC[C@H](C)[C@H]1O[C@]2(C=C[C@@H]1C)C[C@@H]1C[C@@H](C/C=C(\C)[C@@H](O[C@H]3C[C@H](OC)[C@@H](O[C@H]4C[C@H](OC)[C@@H](NC)[C@H](C)O4)[C@H](C)O3)[C@@H](C)/C=C/C=C3\CO[C@@H]4[C@H](O)C(C)=C[C@@H](C(=O)O1)[C@]34O)O2`, which outcome is on record?
Answer: inactive

Question: `CN(C)[C@@H]1C(=O)C(C(N)=O)=C(O)[C@@]2(O)C(=O)C3=C(O)c4c(O)cccc4[C@@](C)(O)[C@H]3[C@H](O)[C@@H]12` was tested. Which outcome did it give?
Answer: inactive

Question: For `CCNc1nc(Cl)nc(NC(C)(C)C#N)n1`, which outcome is on record?
Answer: inactive

Question: With `CC(C)[C@H](C(=O)O[C@H](C#N)c1cccc(Oc2ccccc2)c1)c1ccc(Cl)cc1` as the compound, how does the outcome read?
Answer: inactive

Question: Which outcome does the source give for `CCOP(=S)(OCC)Oc1ccc2c(C)c(Cl)c(=O)oc2c1` here?
Answer: inactive

Question: With `CSc1nc(NC(C)C)nc(NC(C)C)n1` as the compound, how does the outcome read?
Answer: inactive

Question: With `COP(=O)(OC)SCn1c(=O)oc2cc(Cl)cnc21` as the compound, how does the outcome read?
Answer: inactive

Question: `CN(C)NC(=O)CCC(=O)O` was tested. Which outcome did it give?
Answer: inactive

Question: Which outcome does the source give for `Cc1nn(-c2cc(NS(C)(=O)=O)c(Cl)cc2Cl)c(=O)n1C(F)F` here?
Answer: inactive

Question: With `CCCCN(CC)c1c([N+](=O)[O-])cc(C(F)(F)F)cc1[N+](=O)[O-]` as the compound, how does the outcome read?
Answer: inactive

Question: How did the outcome turn out when `CCC(=NOC/C=C/Cl)C1=C(O)CC(C2CCOCC2)CC1=O` (stereo unspecified) was run?
Answer: inactive

Question: For `C[N+]1(C)CCCCC1`, which outcome is on record?
Answer: inactive

Question: `CNC(=O)ON=C(SC)C(=O)N(C)C` was tested. Which outcome did it give?
Answer: inactive

Question: `COP(=O)(NC(C)=O)SC` (stereo unspecified) was tested. Which outcome did it give?
Answer: inactive
